tim23-1 inh = tim23-1 yeast growth inhibition; AID 463212; 330,000 compounds, 1.3% hits; S. cerevisiae tim23-1 growth, BacTiter-Glo luminescence, 24 h; inhibition, % at 20 µM;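 active means growth inhibition of the mutant yeast at or above 50%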;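 further: temperature-sensitive mutant grown at 25 °C; plate controls were DMSO-treated mutant yeast for no effect and medium wells lacking yeast for full effect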
NLRP3 yeast inh = inhibitors of NALP3 inflammasome in yeast. inhibition, % at 10 µM. Yeast reconstituted NLRP3/ASC/caspase-1, beta-gal luminescence, 24 h. 330,000 compounds, 0.39% hits;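 active means inhibition of 50% or more; inactive means inhibition below 50%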;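 further: plate controls were induced DMSO wells for no effect and uninduced yeast grown without galactose for full effect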
TIM10 inh = inhibits growth of TIM10 yeast strain; S. cerevisiae TIM10 strain growth, BacTiter-Glo luminescence, 24 h; 330,000 compounds, 1.4% hits; inhibition, % at 10 µM; AID 463195;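 active means inhibition of 40% or more at the single tested concentration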;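 further: wild-type TIM10 isogenic control strain grown at permissive 25 °C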
CR mimetic SO = yeast age-related superoxide inhibition as caloric restriction mimetic; S. cerevisiae aged cells, superoxide DHE fluorescence; hits give low values; AID 2690; superoxide response (% of plate mean), % at 10 µM; 330,000 compounds, 0.18% hits;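 active means superoxide response under a set limit, about three screen SD below normal, cut at about 65% in these data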;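 further: yeast aged for seven days with compound at 30 °C before DHE staining; 100% = average MFI of all compound-treated wells on the plate with controls excluded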
tim10-1 inh = growth inhibitors of tim10-1 mutant yeast; S. cerevisiae tim10-1 ts strain growth, BacTiter-Glo, 24 h; inhibition, % at 20 µM; 330,000 compounds, 2.2% hits;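 active means inhibition of at least 40%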;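 further: mutant grown at 25 °C; 0% = DMSO wells with yeast and 100% = wells holding no yeast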
tim23-1 conf = tim23-1 yeast growth inhibition, confirmed; shares compounds with tim23-1 inh; S. cerevisiae tim23-1 growth, BacTiter-Glo luminescence, 24 h; inhibition, % at 20 µM; 4,400 compounds, 83% hits;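 active means inhibition above about 39% in either of two replicate wells at 20 µM, limit read from the data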;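 further: temperature-sensitive tim23-1 mutant grown at 25 °C; 0% = DMSO wells with yeast and 100% = medium wells without yeast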
The depositor's hits bear a star; i = inactive; / = not tested or not shown; ! = not confirmed by another sample. Rows were chosen to be rich in hits. Some 3.8% of all compounds tested hit in one or more screens of this group.

SMILES	tim23-1 inh	NLRP3 yeast inh	TIM10 inh	CR mimetic SO	tim10-1 inh	tim23-1 conf
COc1cc(OC)c(C(=O)OCC(=O)NC23CC4CC(CC(C4)C2)C3)cc1OC	9	12	1	113	5	/
O=Cc1ccccc1OCc1ccc2c(c1)OCO2	57*	-8	22	107	0	56*
Cc1ccc(N=Nc2c(N)n[nH]c2N)cc1	3	12	5	85	4	/
Cc1ccnc(Nc2nc(-c3ccc(O)cc3O)cs2)c1	86*	23	-6	92	-8	77*
CC1CC(C)CN(S(=O)(=O)c2cc3c(cc2Cl)NC(=O)CO3)C1 (stereo unspecified)	-7	-7	5	95	4	/
CCCN(C(=O)c1ccc([N+](=O)[O-])c(C)c1)c1c(N)n(Cc2ccccc2)c(=O)[nH]c1=O	53*	8	10	117	-1	60*
COc1cc(NC(=S)NC(=O)CCc2ccccc2)cc(OC)c1	51*	20	39	94	25	41*
Cc1ccc(NS(=O)(=O)c2cccc(C(=O)N3CCCCCC3)c2)cc1	13	17	3	106	19	/
COc1ccc(/C=C/C2=Nc3ccccc3NC(C)(C)C2)cc1OC	51*	-4	13	104	19	43*
O=C(Cc1ccccc1)NCc1ccc2c(c1)OCO2	14	-2	-2	112	-5	/
COc1ccc(CN2C(=O)C(=O)N(CC(N)=O)C2=O)cc1	-4	10	10	97	-10	/
CC(=O)NN1C(=O)/C(=C\c2ccc(O)cc2)SC1=S	11	15	5	96	1	/
CCn1c(Cn2nnc(-c3ccccc3)n2)nnc1SCC(=O)N1CCOCC1	8	15	8	96	4	/
Cc1ccc(C(C)C)c(OCC(=O)Nc2sc3c(c2C#N)CC(C)(C)NC3(C)C)c1	37	32	31	90	11	/
CC1(C)CC(=O)C(N=Nc2ccc3ncsc3c2)=C(O)C1	60*	-3	14	96	2	30
CCOC(=O)C(NC(=O)N(C)C)(Nc1sc(C)c(CC)c1C#N)C(F)(F)F (stereo unspecified)	-5	1	7	103	10	/
Oc1cccc(/C=N/Nc2cccc3cccnc23)c1	53*	31	15	/	10	63*
CC(C)CN(CC(C)C)C(=S)NC1CCCCC1	20	-5	23	98	23	/
O=C(Nc1ccc(S(=O)(=O)N2CCCC2)cc1)c1ccc([N+](=O)[O-])o1	52*	1	35	101	19	34*
COc1ccc(S(=O)(=O)Nc2ccc(-n3cccc3)cc2)cc1	55*	24	21	87	37	50*
O=C(c1cc2ccccc2oc1=O)N(Cc1ccccc1)CC1CCCO1 (stereo unspecified)	19	-6	17	109	13	/
COc1ccc(N(CC(=O)NCCSC2CCCCC2)S(=O)(=O)c2ccccc2)cc1OC	14	2	11	97	-1	/
COc1cc(/C=N/N(c2ccccc2)c2ccccc2)ccc1O	47	15	2	133	-5	/
CCc1cc(C(=O)Cc2ccc(F)cc2)c(O)cc1O	36	-12	23	102	25	/
COc1ccc(NS(=O)(=O)c2ccc3c(c2)NC(=O)C(C)S3)cc1 (stereo unspecified)	-4	7	0	103	-1	/
SMILES	tim23-1 inh	NLRP3 yeast inh	TIM10 inh	CR mimetic SO	tim10-1 inh	tim23-1 conf
COc1ccc(NS(=O)(=O)c2ccc3c(c2)Cc2ccccc2-3)cn1	64*	33	32	110	21	29
N/C(CC(=O)Nc1ccc(F)cc1F)=N\OC(=O)c1cccs1	61*	-1	30	107	34	40*
CC1=NN(c2ccc(C)c(C)c2)C(=O)/C1=C\C=C\c1ccc([N+](=O)[O-])o1	50*	17	22	95	-22	-33
CCOC(=O)c1ccc(S(=O)(=O)Nc2cc(S(=O)(=O)N3CCOCC3)ccc2O)cc1	-1	17	-2	95	-2	/
Cc1ccc(C(=O)N/N=C/c2nc3ccccc3n2C)cc1	54*	14	6	117	28	39*
CN(CC(=O)Nc1ccccc1C(F)(F)F)C(=O)c1ccc(-c2ccc(Cl)cc2)o1	38	29	-23	118	23	/
O=c1c2ccccc2ncn1Cc1cccc2ccccc12	23	31	29	105	14	/
COc1ccc(C(=O)NC(=S)N2CCC(C)CC2)cc1Br	57*	26	28	110	37	37
CN(C(=O)c1ccco1)c1nnc(C23CC4CC(CC(C4)C2)C3)s1	55*	18	12	107	20	59*
O=C(COC(=O)c1ccc(F)cc1Cl)NC1CCS(=O)(=O)C1 (stereo unspecified)	12	15	10	118	3	/
Cc1ccc(-c2csc3ncnc(N4CCN(C(=O)c5ccco5)CC4)c23)cc1	51*	18	31	95	29	42*
O=C(NC(=S)Nc1cccc(Cl)c1N1CCCCC1)c1cccs1	53*	19	38	113	32	-131
COc1cccc(-c2c(C#N)c(N)nc3c2c(C)nn3-c2ccccc2)c1O	51*	6	10	82	17	27
Clc1nssc1=Nc1nncs1	52*	7	8	100	32	76*
O=C(NC(=S)NNC(=O)c1ccccc1O)c1ccc([N+](=O)[O-])cc1	-10	24	3	93	-4	/
O=C1C(NS(=O)(=O)c2cccs2)=C(N2CCN(Cc3ccccc3)CC2)C(=O)c2ccccc21	53*	18	22	114	24	32
O=C(N/N=C/c1cc(Br)cs1)c1c[nH]c2ccccc12	60*	29	12	100	14	71*
S=c1[nH]nc(-c2ccncc2)n1/N=C/C=C/c1ccccc1	12	22	15	106	16	/
O=C(Nc1cc2cc([N+](=O)[O-])ccc2oc1=O)c1cccs1	15	26	14	97	9	/
CCOC(=O)c1sc(NC(=O)C(C)Sc2nc(N)cc(=O)[nH]2)nc1C (stereo unspecified)	4	18	3	88	-2	/
Cc1csc(NC(=O)CSc2nnc(Cn3c(=O)sc4ccccc43)n2-c2ccccc2)n1	3	-1	1	105	-3	/
COC(=O)c1c(-c2ccc(S(C)(=O)=O)cc2)sc2ccc(OC)cc12	52*	20	12	105	19	43*
Cc1c2ccccc2nc2ccccc12	70*	23	22	80	26	63*
CCOc1ccc(/C=N/n2c(C3CCCCC3)n[nH]c2=S)cc1	74*	24	37	117	28	21
CN(C)/C=C(/C(=O)c1ccccc1)n1cncn1	7	11	12	94	0	/
COc1cc(S(=O)(=O)n2nnc3ccccc32)c(OC)cc1Cl	61*	21	25	115	40	56*
CCOC(=O)c1cccc(NC(=O)CCNS(=O)(=O)c2cccc3nonc23)c1	-1	18	10	80	-18	/

Assay outcomes deposited in PubChem BioAssay by several laboratories.
